Measurements as given in PubChem BioAssay AID1159580 (chemical genetic matrix, 2015).
“And” between values parts separate entries of the source, which are not always exact repeats. Identical values can stand only once. About 2,000 (36%) of roughly 5,500 compounds were called active. Roughly 18% stayed inconclusive and do not appear here. Cut-off read from the data, not from the text of the source: active = normalized growth mostly below about 0.91 (no sharp cut-off); inconclusive = no clear call, values can overlap the other calls; inactive = mostly above about 0.92. Some of the results follow.

Experiment: chemical genetic growth profiling, strain panel (AID 1159580);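 note: tested at 20 µM; growth read once vehicle control cultures reached saturation at 30 °C; 1 = growth at the plate median or of vehicle wells; lower values mean less growth of the strain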
Details: S. cerevisiae deletion strains, growth OD

Measured: normalized growth

CN(C)C(=O)C(CCN1CCC(O)(c2ccc(Cl)cc2)CC1)(c1ccccc1)c1ccccc1
inactive: locus YAL013W, strain DEP1, hits give low values 1.01 | locus YAL021C, strain ccr4, hits give low values 0.984 | locus YAL026C, strain drs2, hits give low values 0.999 | locus YAL030W, strain snc1, hits give low values 1 | locus YAL040C, strain CLN3, hits give low values 0.979 | locus YBL061C, strain skt5, hits give low values 0.99 | locus YBR009C, strain hhf1, hits give low values 0.993 | locus YBR021W, strain FUR4, hits give low values 0.977 | locus YBR023C, strain chs3, hits give low values 1.01 | locus YBR171W, strain sec66, hits give low values 0.988 | locus YBR229C, strain ROT2, hits give low values 0.997 | locus YBR231C, strain swc5, hits give low values 0.965 | locus YBR279W, strain paf1, hits give low values 0.995 | locus YCL011C, strain gbp2, hits give low values 0.989 | locus YCL016C, strain dcc1, hits give low values 0.994 | locus YCL029C, strain bik1, hits give low values 1.03 | locus YCL061C, strain MRC1 (second series), hits give low values 0.996 | locus YCL061C, strain MRC1, hits give low values 0.988 | locus YCL069W, strain vba3, hits give low values 0.991 | locus YCR088W, strain abp1, hits give low values 1 | locus YDL005C, strain med2, hits give low values 0.988 | locus YDL035C, strain GPR1, hits give low values 0.965 | locus YDL040C, strain nat1, hits give low values 0.994 | locus YDL074C, strain BRE1, hits give low values 0.979 | locus YDL101C, strain DUN1, hits give low values 1 | locus YDL134C, strain PPH21, hits give low values 1.01 | locus YDL185W, strain tfp1, hits give low values 1.02 | locus YDL192W, strain arf1, hits give low values 1.02 | locus YDR001C, strain nth1, hits give low values 1 | locus YDR069C, strain doa4, hits give low values 1 | locus YDR101C, strain arx1, hits give low values 1.01 | locus YDR137W, strain rgp1, hits give low values 1.11 | locus YDR150W, strain NUM1, hits give low values 1.01 and 0.999 | locus YDR159W, strain sac3, hits give low values 0.999 | locus YDR162C, strain NBP2, hits give low values 1 | locus YDR195W, strain ref2 0.949 | locus YDR297W, strain sur2, hits give low values 1 | locus YDR318W, strain mcm21, hits give low values 1.01 | locus YDR334W, strain swr1, hits give low values 1.01 | locus YDR335W, strain msn5, hits give low values 1 | locus YDR363W, strain ESC2, hits give low values 0.967 | locus YDR388W, hits give low values 1.02 | locus YDR392W, strain spt3, hits give low values 0.797 | locus YDR502C, strain sam2, hits give low values 1.01 | locus YEL003W, strain gim4, hits give low values 0.993 | locus YEL037C, strain rad23, hits give low values 1 | locus YEL061C, strain CIN8 (second series), hits give low values 1.01 | locus YEL061C, strain CIN8, hits give low values 1 | locus YER002W, strain NOP16, hits give low values 1.01 | locus YER015W, strain faa2, hits give low values 0.967 | locus YER016W, strain bim1, hits give low values 0.996 | locus YER110C, hits give low values 1.02 | locus YER111C, strain swi4, hits give low values 0.98 | locus YER155C, strain BEM2, hits give low values 1.01 | locus YER167W, strain BCK2, hits give low values 0.981 | locus YFR010W, strain ubp6, hits give low values 0.988 | locus YGL078C, strain dbp3, hits give low values 1.01 | locus YGL086W, strain mad1, hits give low values 0.989 | locus YGL167C, strain pmr1, hits give low values 0.99 | locus YGL173C, strain kem1, hits give low values 0.981 | locus YGL227W, strain vid30, hits give low values 1 | locus YGL240W, strain doc1, hits give low values 0.956 | locus YGL248W, strain PDE1, hits give low values 1 | locus YGL253W, strain hxk2, hits give low values 1.02 | locus YGR078C, strain PAC10, hits give low values 1 and 0.987 | locus YGR135W, strain pre9, hits give low values 1.01 | locus YGR229C, strain SMI1, hits give low values 1.01 | locus YGR252W, strain gcn5, hits give low values 0.871 | locus YHR013C, strain ard1, hits give low values 0.955 | locus YHR027C, strain rpn1, hits give low values 0.999 | locus YHR030C, strain SLT2, hits give low values 1.01 and 0.969 | locus YHR079C, strain IRE1 (second series), hits give low values 1.02 | locus YHR079C, strain IRE1, hits give low values 0.987 | locus YHR094C, strain hxt1, hits give low values 1.01 | locus YHR129C, strain ARP1, hits give low values 1 | locus YHR142W, strain chs7, hits give low values 1.01 | locus YHR200W, strain rpn10, hits give low values 0.997 | locus YIL066C, strain RNR3, hits give low values 1 | locus YIL073C, strain SPO22, hits give low values 1.05 | locus YIL125W, strain kgd1, hits give low values 1.01 | locus YIR030C, strain dcg1, hits give low values 1.02 | locus YJL092W, strain hpr5, hits give low values 0.994 | locus YJL095W, strain BCK1 (second series), hits give low values 0.993 | locus YJL095W, strain BCK1, hits give low values 1 and 0.99 | locus YJL115W, strain asf1, hits give low values 0.978 | locus YJL129C, strain trk1, hits give low values 0.941 | locus YJL134W, strain LCB3, hits give low values 1.01 | locus YJL154C, strain vps35, hits give low values 0.998 | locus YJL164C, strain tpk1, hits give low values 0.994 | locus YJL166W, strain qcr8, hits give low values 0.967 | locus YJL168C, strain set2, hits give low values 1.01 | locus YJL187C, strain SWE1 (second series), hits give low values 1.02 | locus YJR043C, strain POL32, hits give low values 0.986 | locus YJR066W, strain TOR1, hits give low values 0.928
active: locus YER155C, strain BEM2 (second series), hits give low values 0.843
